Consider 14 compounds from PubChem BioAssay (NCI).

This is part of a sample that, as a whole, favours compounds with a hit. Of some 83,000 tested, about 20% had one in any assay.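 48-hour exposure, single concentration, 96-well plates; percent growth endpoint where 0 means no net growth. Active: below 10.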 A number with no mark means an inactive call. Activity calls are given as the source filed them.

Among the test systems are T-47D breast; BT-549 breast; MDA-MB-435 melanoma; SW-620 colon; MCF7 breast; HCT-116 colon; HCC-2998 colon; KM12 colon.
Common to all, as to test: NCI-60 one-dose screen, 48 h (100 = growth as untreated, 0 = no growth, -100 = all killed)
Details in all cases: 10 µM

Turning to `CC(=O)N[C@H](C(=O)N[C@@H](CCCNC(=N)N)C(=O)N[C@@H](CCCCN)C(=O)N[C@@H](CCCNC(=N)N)C(=O)N[C@]1(C)CCC/C=C\CCC[C@@](C)(C(=O)N[C@@H](CC(C)C)C(=O)N[C@@H](CC(C)C)C(=O)N[C@@H](CCC(N)=O)C(=O)N[C@@H](CCC(=O)O)C(=O)N[C@@H](CCCNC(=N)N)C(=O)N[C@@H](CCC(=O)O)C(=O)N[C@@H](CC(C)C)C(=O)N[C@H](C(=O)N[C@@H](CCC(=O)O)C(N)=O)C(C)C)NC(=O)[C@H](CCCNC(=N)N)NC(=O)[C@H](CC(C)C)NC1=O)C(C)C`, the growth was 92.4% in the assay with T-47D breast; 102% in the assay with BT-549 breast; 110% with MDA-MB-435 melanoma; 113% in the assay on SW-620 colon; 102% in the assay with MCF7 breast; 105% with HCT-116 colon. Further, the values for the growth with HCC-2998 colon and in the assay with KM12 colon were 109% and 105%, respectively.
With `CCN(CCCNc1cc2c(c(N)c1S(=O)(=O)O)C(=O)c1ccccc1C2=O)c1ccccc1`, the growth is 93.1% with T-47D breast; 89.2% with BT-549 breast; 106% with MDA-MB-435 melanoma; 113% in the assay with SW-620 colon; 107% in the assay with MCF7 breast; 90% in the assay with HCT-116 colon. Besides, the values for the growth with HCC-2998 colon and in the assay on KM12 colon were 108% and 107%, respectively.
Regarding `Nc1c(Br)cc(Br)c2c1[nH]c(=O)c1ccccc12`, the growth was 39.2% in the assay with T-47D breast; 76.8% with BT-549 breast; 93.3% in the assay on MDA-MB-435 melanoma; 73.4% in the assay with SW-620 colon; 22.1% with MCF7 breast; 83.1% in the assay with HCT-116 colon. Also, the growth in the assay with HCC-2998 colon is 87.5%; in the assay on KM12 colon, 101%.
For the compound `Cc1ccc(NC(=S)NNC(=S)Nc2ccc(C)cc2)cc1`, the growth in the assay on T-47D breast is 46.8%; in the assay with BT-549 breast it was 71.7%; in the assay with MDA-MB-435 melanoma, -1.34% (active); in the assay with SW-620 colon, 44.3%; with MCF7 breast it was 29.3%; with HCT-116 colon, 34.5%. In addition, the growth in the assay with HCC-2998 colon was 68.9%; with KM12 colon it was 60.5%.
Take `O=C(/C=C/C=C/c1c(C2CC2)nc2ccccc2c1-c1ccc(F)cc1)c1cccs1`: the growth was 4.82% (active) with T-47D breast; 3.45% (active) in the assay with BT-549 breast; 2.03% (active) in the assay with MDA-MB-435 melanoma; 6.11% (active) in the assay on SW-620 colon; 12.4% with MCF7 breast; -32.6% (active) in the assay on HCT-116 colon. The growth in the assay on HCC-2998 colon is -12.9% (active); in the assay on KM12 colon, 9.97% (active).
Consider `COc1cc2cc(Oc3ccc(NC(=O)Nc4ccc(Cl)c(Cl)c4)cc3)c(C)nc2cc1OC`, for which the growth in the assay with T-47D breast was 60.9%; with BT-549 breast it was 28.1%; in the assay with MDA-MB-435 melanoma, 12.3%; in the assay on SW-620 colon, 23.4%; in the assay on MCF7 breast, 13.8%; in the assay on HCT-116 colon, 10.5%. The growth in the assay on HCC-2998 colon was 37.6%; with KM12 colon, 13.9%.
Regarding `COc1cc(-c2csc(NC(=O)Nc3cc(C(F)(F)F)cc(C(F)(F)F)c3)n2)cc(OC)c1OC`, the growth with T-47D breast is -8.28% (active); with BT-549 breast, 0.972% (active); in the assay on MDA-MB-435 melanoma it was 13%; in the assay on SW-620 colon, 26.5%; in the assay on MCF7 breast, 2.97% (active); in the assay with HCT-116 colon it was 0.288% (active). In addition, the growth in the assay on HCC-2998 colon is 22.4%; in the assay with KM12 colon, 18.7%.
Regarding `CO[C@H]1CC(O[C@@H]2/C(C)=C/C[C@@H]3C[C@@H](C[C@]4(C=C[C@H](C)[C@@H](C5CCCCC5)O4)O3)OC(=O)[C@@H]3C=C(C)[C@@H](O)[C@H]4OC/C(=C\C=C\[C@@H]2C)[C@]43O)O[C@@H](C)C1O[C@H]1C[C@H](OC)[C@@H](O)[C@H](C)O1` (some centres not stated), the growth in the assay on T-47D breast was -51.2% (active); with BT-549 breast, -68.9% (active); with MDA-MB-435 melanoma, -97.1% (active); in the assay with SW-620 colon it was -92.7% (active); in the assay with MCF7 breast, -24.1% (active); in the assay on HCT-116 colon, -98.1% (active). The values for the growth in the assay with HCC-2998 colon and with KM12 colon were -92.3% (active) and -88.6% (active), respectively.
Turning to `CCOC(=O)/C(=C(\C)N)C1CC(=O)NC1=O` (configuration not stated), the growth with T-47D breast was 110%; with BT-549 breast, 87.3%; with MDA-MB-435 melanoma it was 100%; in the assay on SW-620 colon, 96.8%; with MCF7 breast it was 91%; in the assay with HCT-116 colon it was 107%. Moreover, the growth is 103% with HCC-2998 colon and 121% with KM12 colon.
With `COc1cc2c(cc1NC(=O)C(F)(F)F)-c1ccc(NC(=O)C(F)(F)F)cc1C2`, the growth in the assay with T-47D breast was 83.8%; in the assay on BT-549 breast, 98.7%; with MDA-MB-435 melanoma, 99.6%; in the assay with SW-620 colon, 98.1%; in the assay with MCF7 breast, 94.2%; in the assay with HCT-116 colon, 97.1%. Further, the growth in the assay on HCC-2998 colon is 105%; in the assay on KM12 colon, 97.3%.
`COc1cc2cc(Oc3ccc(NC(=O)Nc4ccc(C(F)(F)F)cc4)cc3)c(C)nc2cc1OC`: the growth in the assay on T-47D breast is 57.5%; in the assay with BT-549 breast, 113%; in the assay with MDA-MB-435 melanoma it was 80.3%; with SW-620 colon, 75.3%; in the assay on MCF7 breast, 84.3%; with HCT-116 colon it was 47.2%. In addition, the growth was 94.8% with HCC-2998 colon and 64.4% with KM12 colon.
As for `COc1ccc(-c2csc(NC(=O)c3ccc(Cc4n[nH]c(=O)c5cccnc45)cc3)n2)cc1`, the growth with T-47D breast is 68.8%; in the assay with BT-549 breast, -17.8% (active); in the assay on MDA-MB-435 melanoma, 98.8%; in the assay with SW-620 colon, 95.2%; with MCF7 breast, 77.4%; with HCT-116 colon it was 91.9%. For the same compound, the growth is 90.1% in the assay with HCC-2998 colon and 98.5% with KM12 colon.
As to `CN(C)c1ncnc2c1nnn2C1OC(CO)C(O)C1O` (configuration not stated), the growth in the assay on T-47D breast is 10.5%; in the assay with BT-549 breast, 46.1%; in the assay with MDA-MB-435 melanoma, 8.72% (active); with SW-620 colon, 19.1%; in the assay on MCF7 breast, 6.74% (active); in the assay with HCT-116 colon it was 17.2%. For the same compound, the growth was 8.01% (active) in the assay on HCC-2998 colon and 13.7% in the assay on KM12 colon.
As to `O=c1[nH]c(=O)n(C2C[C@H](O)[C@@H](CO)O2)cc1C(F)(F)F` (some centres not stated), the growth in the assay with T-47D breast was 95.3%; in the assay with BT-549 breast, 105%; in the assay with MDA-MB-435 melanoma, 102%; in the assay on SW-620 colon, 114%; in the assay with MCF7 breast, 102%; with HCT-116 colon, 106%. In addition, the growth in the assay with HCC-2998 colon is 108%; with KM12 colon, 115%.
